Measurements published in the supplement of paper PMC11732987, “Enantioselective OTUD7B fragment discovery through chemoproteomics screening and high-throughput optimisation” (Communications Chemistry, 2025).

Assays:
Assay in all cases: log2 ratio of Biotin-Ahx-Ub-VS probe labelling (fragment/DMSO); higher = less target engagement (more negative = stronger competition), active = hit call of the paper (q ≤ 0.05, log2 ratio ≤ -1)
Conditions in all cases: compound concentration: 200 uM; treatment time: 3 h
USP34 = USP34 (UniProt Q70CQ2)
Sequence of USP34 (Q70CQ2 whole entry, the tested form may be a part): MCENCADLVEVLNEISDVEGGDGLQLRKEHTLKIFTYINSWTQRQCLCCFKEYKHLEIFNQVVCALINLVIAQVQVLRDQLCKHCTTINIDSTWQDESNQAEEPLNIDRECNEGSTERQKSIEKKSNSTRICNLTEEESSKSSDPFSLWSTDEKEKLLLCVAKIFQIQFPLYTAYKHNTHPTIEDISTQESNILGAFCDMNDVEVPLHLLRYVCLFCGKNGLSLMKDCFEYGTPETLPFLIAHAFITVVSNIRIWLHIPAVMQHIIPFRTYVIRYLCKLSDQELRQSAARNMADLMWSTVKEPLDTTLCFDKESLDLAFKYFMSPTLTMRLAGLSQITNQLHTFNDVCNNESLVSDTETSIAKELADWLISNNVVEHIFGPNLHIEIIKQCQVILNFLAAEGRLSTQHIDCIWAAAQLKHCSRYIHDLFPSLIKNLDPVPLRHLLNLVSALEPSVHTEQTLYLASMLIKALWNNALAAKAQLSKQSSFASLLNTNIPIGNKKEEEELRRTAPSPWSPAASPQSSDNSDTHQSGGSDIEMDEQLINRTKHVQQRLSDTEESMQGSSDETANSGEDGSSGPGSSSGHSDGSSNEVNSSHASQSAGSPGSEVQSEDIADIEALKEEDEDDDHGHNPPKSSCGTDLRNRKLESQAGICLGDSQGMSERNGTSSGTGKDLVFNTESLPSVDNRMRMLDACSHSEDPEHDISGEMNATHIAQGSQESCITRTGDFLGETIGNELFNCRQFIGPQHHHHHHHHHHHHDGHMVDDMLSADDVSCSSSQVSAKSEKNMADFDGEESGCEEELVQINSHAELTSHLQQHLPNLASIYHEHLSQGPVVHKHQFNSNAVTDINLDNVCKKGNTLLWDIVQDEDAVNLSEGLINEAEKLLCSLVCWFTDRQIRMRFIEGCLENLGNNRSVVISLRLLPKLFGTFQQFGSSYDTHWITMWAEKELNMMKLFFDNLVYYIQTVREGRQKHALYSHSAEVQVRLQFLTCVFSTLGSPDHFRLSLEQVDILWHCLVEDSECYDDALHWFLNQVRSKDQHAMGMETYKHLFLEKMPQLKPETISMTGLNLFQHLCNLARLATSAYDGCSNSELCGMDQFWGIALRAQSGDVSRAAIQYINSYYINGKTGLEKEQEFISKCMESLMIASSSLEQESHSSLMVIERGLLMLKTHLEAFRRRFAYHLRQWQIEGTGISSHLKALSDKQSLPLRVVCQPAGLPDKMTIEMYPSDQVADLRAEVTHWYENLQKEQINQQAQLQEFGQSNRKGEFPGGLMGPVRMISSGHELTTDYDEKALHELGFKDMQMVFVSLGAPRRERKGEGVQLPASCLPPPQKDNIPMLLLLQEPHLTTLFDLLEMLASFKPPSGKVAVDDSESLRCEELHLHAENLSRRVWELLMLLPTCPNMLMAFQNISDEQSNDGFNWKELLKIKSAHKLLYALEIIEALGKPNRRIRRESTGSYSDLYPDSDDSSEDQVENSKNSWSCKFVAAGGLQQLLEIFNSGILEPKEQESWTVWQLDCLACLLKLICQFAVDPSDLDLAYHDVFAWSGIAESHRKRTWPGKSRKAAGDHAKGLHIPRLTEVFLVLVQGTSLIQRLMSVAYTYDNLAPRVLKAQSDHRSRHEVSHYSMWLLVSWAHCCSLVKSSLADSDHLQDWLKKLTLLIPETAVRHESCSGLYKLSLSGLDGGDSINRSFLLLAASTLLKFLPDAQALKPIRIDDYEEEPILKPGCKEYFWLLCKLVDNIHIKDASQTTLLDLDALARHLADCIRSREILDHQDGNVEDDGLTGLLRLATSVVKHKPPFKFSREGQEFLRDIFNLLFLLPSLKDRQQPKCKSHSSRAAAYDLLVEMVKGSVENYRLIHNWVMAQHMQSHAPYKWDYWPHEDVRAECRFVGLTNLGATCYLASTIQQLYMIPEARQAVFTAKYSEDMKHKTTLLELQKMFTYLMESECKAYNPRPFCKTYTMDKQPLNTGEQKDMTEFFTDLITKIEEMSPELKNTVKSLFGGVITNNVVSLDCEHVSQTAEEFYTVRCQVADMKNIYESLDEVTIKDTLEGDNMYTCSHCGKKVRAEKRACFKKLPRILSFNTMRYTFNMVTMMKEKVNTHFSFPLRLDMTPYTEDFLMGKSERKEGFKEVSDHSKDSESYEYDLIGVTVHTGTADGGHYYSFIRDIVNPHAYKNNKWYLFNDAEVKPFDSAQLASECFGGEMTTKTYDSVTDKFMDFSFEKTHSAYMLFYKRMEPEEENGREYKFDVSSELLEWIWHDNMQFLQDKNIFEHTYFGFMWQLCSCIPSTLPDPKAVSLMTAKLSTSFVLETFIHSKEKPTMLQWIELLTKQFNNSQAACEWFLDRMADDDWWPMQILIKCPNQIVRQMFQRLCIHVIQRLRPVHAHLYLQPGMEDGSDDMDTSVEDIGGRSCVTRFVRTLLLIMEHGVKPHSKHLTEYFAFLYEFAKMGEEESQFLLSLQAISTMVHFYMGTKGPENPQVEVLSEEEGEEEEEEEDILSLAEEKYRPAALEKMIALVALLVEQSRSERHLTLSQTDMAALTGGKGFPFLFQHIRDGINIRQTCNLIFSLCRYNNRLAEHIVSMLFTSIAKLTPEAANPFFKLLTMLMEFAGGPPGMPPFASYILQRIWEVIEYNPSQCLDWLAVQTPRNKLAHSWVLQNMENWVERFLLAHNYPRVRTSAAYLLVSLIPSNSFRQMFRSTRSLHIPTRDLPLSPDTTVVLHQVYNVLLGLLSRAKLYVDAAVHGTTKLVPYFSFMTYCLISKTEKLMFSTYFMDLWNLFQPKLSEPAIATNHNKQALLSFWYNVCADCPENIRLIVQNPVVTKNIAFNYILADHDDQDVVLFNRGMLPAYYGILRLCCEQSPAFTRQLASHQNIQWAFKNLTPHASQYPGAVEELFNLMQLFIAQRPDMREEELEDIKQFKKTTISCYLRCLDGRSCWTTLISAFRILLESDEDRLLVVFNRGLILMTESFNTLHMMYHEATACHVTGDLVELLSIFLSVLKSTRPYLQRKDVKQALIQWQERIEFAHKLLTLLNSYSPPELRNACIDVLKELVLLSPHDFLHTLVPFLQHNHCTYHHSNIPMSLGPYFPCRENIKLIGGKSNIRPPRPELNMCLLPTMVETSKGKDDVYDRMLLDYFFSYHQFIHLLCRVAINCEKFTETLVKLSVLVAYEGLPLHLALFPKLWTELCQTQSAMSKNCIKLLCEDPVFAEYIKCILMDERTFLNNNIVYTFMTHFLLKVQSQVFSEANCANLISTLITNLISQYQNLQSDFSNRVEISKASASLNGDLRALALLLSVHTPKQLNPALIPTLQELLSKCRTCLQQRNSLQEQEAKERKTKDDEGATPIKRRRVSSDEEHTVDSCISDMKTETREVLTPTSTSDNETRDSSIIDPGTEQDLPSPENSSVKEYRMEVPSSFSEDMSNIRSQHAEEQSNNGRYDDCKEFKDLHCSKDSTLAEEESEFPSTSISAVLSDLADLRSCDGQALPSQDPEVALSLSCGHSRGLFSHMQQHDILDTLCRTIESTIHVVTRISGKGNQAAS
How it was run: (§1)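 HEK293T lysate, 495 µg per sample in Tris/CHAPS/IGEPAL buffer with protease inhibitors, was treated in triplicate with fragment at 200 µM or vehicle for 3 h and then with Biotin-Ahx-Ub-VS at 0.5 µM final for 1 h. Labelled DUBs were NeutrAvidin-enriched, digested with LysC and trypsin, and run by diaPASEF LC-MS/MS. Spectronaut label-free quantities were global-median-normalised, and values are average log2 fragment/vehicle ratios by unpaired t-test on proteins with ≥2 unique peptides.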

USP36 = biological target: T1, USP36 (UniProt Q9P275)
T1 sequence (whole entry): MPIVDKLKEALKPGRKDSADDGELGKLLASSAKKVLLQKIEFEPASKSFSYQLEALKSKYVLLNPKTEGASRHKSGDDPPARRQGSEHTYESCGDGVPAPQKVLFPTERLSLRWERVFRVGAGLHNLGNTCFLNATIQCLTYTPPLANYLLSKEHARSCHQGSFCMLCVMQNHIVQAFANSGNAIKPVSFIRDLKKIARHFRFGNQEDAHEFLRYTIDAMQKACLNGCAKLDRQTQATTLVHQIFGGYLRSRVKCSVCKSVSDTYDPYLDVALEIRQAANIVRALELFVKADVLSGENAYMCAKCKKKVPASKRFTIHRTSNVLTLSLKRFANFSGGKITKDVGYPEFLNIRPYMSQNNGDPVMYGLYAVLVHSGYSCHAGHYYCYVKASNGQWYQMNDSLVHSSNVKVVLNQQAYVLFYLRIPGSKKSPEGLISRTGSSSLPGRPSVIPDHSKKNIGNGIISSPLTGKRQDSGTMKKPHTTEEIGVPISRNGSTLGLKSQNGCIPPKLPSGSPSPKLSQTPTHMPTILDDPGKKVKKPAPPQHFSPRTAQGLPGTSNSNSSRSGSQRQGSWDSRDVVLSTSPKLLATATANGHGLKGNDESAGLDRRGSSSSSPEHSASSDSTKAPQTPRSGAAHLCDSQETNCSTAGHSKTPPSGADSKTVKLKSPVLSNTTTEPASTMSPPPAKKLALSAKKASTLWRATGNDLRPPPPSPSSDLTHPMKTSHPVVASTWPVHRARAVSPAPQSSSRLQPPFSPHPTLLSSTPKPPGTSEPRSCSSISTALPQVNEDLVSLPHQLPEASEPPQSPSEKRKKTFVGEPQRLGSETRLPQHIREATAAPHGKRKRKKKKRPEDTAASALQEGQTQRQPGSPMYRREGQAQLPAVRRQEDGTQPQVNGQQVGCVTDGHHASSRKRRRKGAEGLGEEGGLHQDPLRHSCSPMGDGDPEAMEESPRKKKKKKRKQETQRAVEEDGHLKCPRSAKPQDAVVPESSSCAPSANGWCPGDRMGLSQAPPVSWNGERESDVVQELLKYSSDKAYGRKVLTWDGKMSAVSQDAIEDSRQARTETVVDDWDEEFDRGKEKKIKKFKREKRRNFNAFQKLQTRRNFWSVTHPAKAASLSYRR
How it was run: as §1

USP38 = biological target: T2, USP38 (UniProt Q8NB14)
T2 sequence (whole entry): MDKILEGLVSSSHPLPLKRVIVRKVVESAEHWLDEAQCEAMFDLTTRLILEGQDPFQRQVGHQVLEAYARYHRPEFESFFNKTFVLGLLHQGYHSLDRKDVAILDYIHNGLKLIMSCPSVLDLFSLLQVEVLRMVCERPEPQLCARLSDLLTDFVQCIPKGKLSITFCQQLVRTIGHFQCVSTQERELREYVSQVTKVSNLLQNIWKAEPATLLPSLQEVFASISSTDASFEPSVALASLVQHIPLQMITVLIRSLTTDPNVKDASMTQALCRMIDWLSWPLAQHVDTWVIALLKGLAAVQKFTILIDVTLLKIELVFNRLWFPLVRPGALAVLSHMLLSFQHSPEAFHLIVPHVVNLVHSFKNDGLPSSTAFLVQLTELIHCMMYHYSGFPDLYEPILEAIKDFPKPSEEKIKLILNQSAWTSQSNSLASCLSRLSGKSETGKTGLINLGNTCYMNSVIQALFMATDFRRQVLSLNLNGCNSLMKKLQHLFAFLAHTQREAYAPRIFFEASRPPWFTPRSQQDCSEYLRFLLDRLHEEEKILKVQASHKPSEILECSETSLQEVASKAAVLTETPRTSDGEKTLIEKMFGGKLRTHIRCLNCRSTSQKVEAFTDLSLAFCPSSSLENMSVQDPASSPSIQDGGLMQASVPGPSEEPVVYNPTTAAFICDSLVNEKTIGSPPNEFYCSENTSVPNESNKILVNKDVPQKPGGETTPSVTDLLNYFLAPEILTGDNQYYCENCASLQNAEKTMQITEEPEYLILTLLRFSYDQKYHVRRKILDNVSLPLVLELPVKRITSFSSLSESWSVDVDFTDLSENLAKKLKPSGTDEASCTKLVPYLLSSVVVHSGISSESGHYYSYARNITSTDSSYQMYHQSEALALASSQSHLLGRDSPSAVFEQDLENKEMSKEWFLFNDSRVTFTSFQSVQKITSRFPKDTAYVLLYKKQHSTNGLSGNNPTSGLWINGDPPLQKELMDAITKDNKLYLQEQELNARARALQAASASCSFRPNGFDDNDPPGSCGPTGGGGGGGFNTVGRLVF
How it was run: as §1

USP39 = biological target: T3, USP39 (UniProt Q53GS9)
T3 sequence (whole entry): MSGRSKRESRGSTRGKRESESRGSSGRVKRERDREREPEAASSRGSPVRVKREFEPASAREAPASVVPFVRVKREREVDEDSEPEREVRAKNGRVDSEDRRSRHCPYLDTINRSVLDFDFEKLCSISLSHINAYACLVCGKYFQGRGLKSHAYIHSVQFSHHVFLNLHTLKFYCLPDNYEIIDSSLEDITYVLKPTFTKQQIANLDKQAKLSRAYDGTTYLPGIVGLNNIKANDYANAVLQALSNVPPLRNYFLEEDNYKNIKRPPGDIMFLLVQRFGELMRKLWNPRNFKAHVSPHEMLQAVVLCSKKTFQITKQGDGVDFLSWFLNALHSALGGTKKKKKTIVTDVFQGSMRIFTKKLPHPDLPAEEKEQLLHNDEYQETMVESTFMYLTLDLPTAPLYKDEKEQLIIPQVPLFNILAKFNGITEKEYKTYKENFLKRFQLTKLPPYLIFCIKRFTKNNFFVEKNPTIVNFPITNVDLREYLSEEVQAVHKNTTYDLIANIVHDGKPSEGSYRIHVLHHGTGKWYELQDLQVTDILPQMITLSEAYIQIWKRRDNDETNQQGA
How it was run: as §1

USP4 = biological target: T4, USP4 (UniProt Q13107)
T4 sequence (whole entry): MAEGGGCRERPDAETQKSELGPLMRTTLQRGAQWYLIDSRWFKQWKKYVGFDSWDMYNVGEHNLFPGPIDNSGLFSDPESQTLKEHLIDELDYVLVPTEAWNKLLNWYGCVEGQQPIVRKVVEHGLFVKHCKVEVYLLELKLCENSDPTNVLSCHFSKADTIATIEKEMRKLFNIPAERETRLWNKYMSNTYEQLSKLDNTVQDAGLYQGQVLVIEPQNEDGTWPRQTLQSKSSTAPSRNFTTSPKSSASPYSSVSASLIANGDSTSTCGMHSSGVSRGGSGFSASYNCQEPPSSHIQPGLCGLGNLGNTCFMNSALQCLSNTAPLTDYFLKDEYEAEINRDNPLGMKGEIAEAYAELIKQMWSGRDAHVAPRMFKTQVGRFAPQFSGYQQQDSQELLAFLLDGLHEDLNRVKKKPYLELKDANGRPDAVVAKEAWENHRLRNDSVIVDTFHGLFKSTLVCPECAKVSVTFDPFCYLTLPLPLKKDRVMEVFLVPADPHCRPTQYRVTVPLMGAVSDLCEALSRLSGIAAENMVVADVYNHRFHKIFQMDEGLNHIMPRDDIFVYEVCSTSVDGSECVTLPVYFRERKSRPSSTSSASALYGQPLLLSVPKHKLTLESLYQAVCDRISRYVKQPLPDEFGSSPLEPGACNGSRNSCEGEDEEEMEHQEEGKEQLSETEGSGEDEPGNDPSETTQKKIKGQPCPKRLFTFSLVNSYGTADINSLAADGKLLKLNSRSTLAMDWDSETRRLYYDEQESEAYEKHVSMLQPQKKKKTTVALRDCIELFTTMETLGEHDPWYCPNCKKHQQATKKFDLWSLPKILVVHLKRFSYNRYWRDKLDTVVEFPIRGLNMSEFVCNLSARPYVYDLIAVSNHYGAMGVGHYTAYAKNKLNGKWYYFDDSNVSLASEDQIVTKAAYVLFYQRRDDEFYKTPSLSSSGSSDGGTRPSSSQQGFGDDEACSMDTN
How it was run: as §1

Measured: log2 ratio of Biotin-Ahx-Ub-VS probe labelling

COc1cc(Cl)c(C)cc1NC(=O)CCl
inactive: USP34 -0.327 | USP36 -0.122 | USP38 -0.241 | USP39 -0.366 | USP4 -0.423
